Screening data: PubChem BioAssay, National Center for Advancing Translational Sciences (NCATS)
15-hLO-2 inh – blocks human 15-lipoxygenase 2 activity; O15296; purified 15hLO-2, xylenol orange hydroperoxide absorbance; Potency, µM (titrated, usually from 57.1 µM), for the others: at the top dose activity change, negative = inhibition, most hits filed as inhibitors; hit rate 0.56% among 110,000; AID 881; also: nearly all actives have a fitted effect of over 60% in size
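Screening format was qHTS against 50 nM purified 15hLO-2 in Hepes pH 7.5 with detergent. Activity follows hydroperoxide formation from 45 uM arachidonic acid, measured as 573:405 nm absorbance ratio of the ferric-xylenol orange complex.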
ALOX12 inhib – inhibitors of human 12-lipoxygenase (ALOX12); AID 1452; hit rate 0.12% among 150,000; P18054; Potency, µM (highest dose often 57.1 µM), inactives show at the highest dose activity change, negative = inhibition, usual class: inhibitors; purified 12-hLO, xylenol orange hydroperoxide absorbance; also: nearly all actives have a fitted effect of over 55% in size
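Lipoxygenase turnover measured by absorbance at 573 and 405 nm after Fe-XO development. Human 12hLO 150 nM, arachidonate 40 uM, pH 7.0 Hepes buffer with detergent; 15 min compound preincubation, 30 min reaction.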
An asterisk follows results filed as active; ? = inconclusive; nt = not tested or not shown; [ ] = another dose, or the depositor's remark. Many of the other results were omitted from the sample, so hits are more common in it than they were. Calls follow the shape of the dose curve; as a rule, active = well fitted curve in the direction sought with a large enough effect; inconclusive = small, poorly fitted or top-dose-only effect, or another doubt; inactive = no such curve, though single readings can be large; an effect the other way counts as inactive or inconclusive. % is scaled to controls: 0 for no effect and ±100 for the full control effect; potency is read from the fitted curve at half-maximal effect.

SMILES	15-hLO-2 inh	ALOX12 inhib
CC[C@H](CO)NC(=O)[C@@H]1C=C2c3cccc4c3c(cn4C)C[C@@H]2N(C)C1	-7.9%	-5.1%
Cc1cc2c(C(C)C)c(O)c(O)c(C=O)c2c(O)c1-c1c(C)cc2c(C(C)C)c(O)c(O)c(C=O)c2c1O	3.55µM*	?
Ic1ccccc1CN[C@@H]1C2CCN(CC2)[C@H]1C(c1ccccc1)c1ccccc1	35.8%	-3.3%
CN1CCN(c2ccc([N+](=O)[O-])c3[nH]o[n+](=O)c23)CC1	-4.0%[11.4 µM]	1.3%[11.4 µM]
O=C(O)c1cc[c]([Hg][S]c2ncnc3nc[nH]c23)cc1	2.51µM*	?
O=S(=O)(NCCO)c1cc[c]([Sb](=[O])([OH])[OH])cc1	4.6%[11.4 µM]	3.6%[11.4 µM]
COCc1cc(C)c(C#N)c(=S)[nH]1	?	0.2%
CCCN1CCC[C@H](c2cccc(C#N)c2)C1	5.7%	3.6%
O=C(NC1(C(F)(F)F)Oc2ccc(Cl)cc2O1)N1CCC2(CC1)OCCO2 (stereo not given)	7.94µM*	?
CC(C)N[C@@H](C)Cc1ccc(I)cc1	15.9%	-3.1%
N[C@@H]1CCc2cc(O)c(O)cc2C1	?	1.2%
NC[C@H](O)c1cc(O)c(O)cc1F	-6.4%	2.5%
COc1ccc2c(c1)[C@]13CCCC[C@@H]1[C@H](C2)NCC3	15.1%	-3.5%
O=c1cc(-c2ccc(O)c(O)c2)oc2cc(O)cc(O)c12	15.8µM*	?
C[C@@H]1[C@H]2C=C[C@@H]1[C@@H](c1c3ccc(=O)c(O)c-3oc3c(O)c(O)ccc13)[C@@H]2C(=O)O	?	-22.6%[11.4 µM]
N#CC(C#N)=Cc1ccc(O)c(O)c1	12.6µM*	?
CO[C@@H]1CC=C2CCN3CCC4=C(CC(=O)OC4)[C@]23C1	-4.6%	-5.2%
N#CC(C#N)=NNc1cccc(Cl)c1	?	-11.0%
O=C(O)[C@@H](O)[C@@H](O)[C@@H]1[O][Sb][O][C@@H]1CO	9.1%[11.4 µM]	0.6%[11.4 µM]
CCCN1CCc2cc(O)cc3c2[C@H]1Cc1ccc(O)c(O)c1-3	-21.2%	-22.0%
O=C(NC1(C(F)(F)F)Oc2ccccc2O1)N1CCC2(CC1)OCCO2	nt	-9.1%
C=CCN1CCc2cccc3c2[C@@H]1Cc1ccc(O)c(O)c1-3	6.31µM*	-16.7%
C=CCc1c(C)[nH]c(=S)c(C#N)c1C	12.6µM*	-23.6%
O=c1c2ccccc2nc(CSc2ncnc3nc[nH]c23)n1-c1ccccc1	5.7%	-6.9%
COc1cc(C=C(C#N)C#N)cc(O)c1O	?	-9.3%
CSC([N-]/N=C/c1cccc(C)n1)=[S]=[Cu].CS[C@H]([S-])[N-]/N=C/c1cccc(C)n1	3.16µM*	?
N#CC(C#N)=NNc1ccc(OC(F)(F)F)cc1	15.8µM*	-4.8%
